The values below come from PubChem BioAssay (NCATS).

Assay [1] concerns the target Glutathione peroxidase 1 (Homo sapiens) (UniProt P07203). The assay is described as follows: Primary qHTS Assay for Inhibitors of Recombinant Selenoprotein Glutathione Peroxidase 1 (GPX1) (AID 1845191). Further: nearly all actives have a fitted effect of over 65% in size. In short, it runs like this:
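NADPH consumption tracked by fluorescence at 340/450 nm between t=0 and t=15 min, room temperature. Final mix: 10 nM GPX1, 100 nM glutathione reductase, 1 mM GSH, 0.5 mM NADPH, 0.5 mM cumene hydroperoxide, 0.01% BSA; 30 min compound–enzyme preincubation.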
A general note: In qHTS, concentration-response curves come from the screen itself.

Assay [2] is described as follows: Quantitative High-Throughput drug screen in 47 multiple myeloma cell lines against the NCATS MIPE library collection: EJM_DSMZ cell viability assay (AID 1918926; further: nearly all actives have a fitted effect of over 30% in size; further: potency means the concentration at half of the fitted maximal effect). In a few lines: (§1)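 CellTiter-Glo luminescence (ATP) after 48 h compound exposure, 37C/5% CO2; 500 cells/well; MIPE 4.0 approved/investigational drugs pinned in; DMSO = 100%, media only = 0% viability.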

A short description of assay [3]: Quantitative High-Throughput drug screen in 47 multiple myeloma cell lines against the NCATS MIPE library collection: AMO1_DSMZ cell viability assay (AID 1918927; further: nearly all actives have a fitted effect of over 30% in size; further: potency means the concentration at half of the fitted maximal effect). In a few lines: as §1
Assay [4] concerns the target Phospholipid hydroperoxide glutathione peroxidase GPX4 (Homo sapiens) (UniProt P36969). Kind of assay: Primary qHTS Assay for Inhibitors of Recombinant Selenoprotein Glutathione Peroxidase 4 (GPX4) (AID 1845192). Further: nearly all actives have a fitted effect of over 65% in size. In a few lines:
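NADPH consumption followed by fluorescence at 340/450 nm, t=0 and after 15 min at room temperature. Reaction started with cumene hydroperoxide (0.5 mM final) after 30 min compound–GPX4 preincubation; final 200 nM GPX4, 100 nM GR, 1 mM GSH, 0.5 mM NADPH.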

Assay [5] is described as follows: Quantitative High-Throughput drug screen in 47 multiple myeloma cell lines against the NCATS MIPE library collection: FR4_PLB cell viability assay (AID 1918924; further: nearly all actives have a fitted effect of over 35% in size; further: potency means the concentration at half of the fitted maximal effect). In a few lines: (§2)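 Approved and investigational drugs from MIPE 4.0 were added by pin tool to 500 cells per well. After 48 hours at 37C, ATP-based CellTiter-Glo luminescence indicated remaining viability.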

Assay [6] is described as follows: Quantitative High-Throughput drug screen in 47 multiple myeloma cell lines against the NCATS MIPE library collection: Delta47_JCRB cell viability assay (AID 1918925; further: nearly all actives have a fitted effect of over 45% in size; further: potency means the concentration at half of the fitted maximal effect). In short, it runs like this:
as §1

Assay [7] can be described thus: Quantitative High-Throughput drug screen in 47 multiple myeloma cell lines against the NCATS MIPE library collection: ARP1_JJKsccF8 cell viability assay (AID 1918928; further: nearly all actives have a fitted effect of over 40% in size; further: potency means the concentration at half of the fitted maximal effect). In short, it runs like this: (§3)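 Viability screen: myeloma cells (500/well) incubated 48 h at 37 °C, humidified 5% CO2, with pinned library compounds; CellTiter-Glo added, luminescence read; DMSO wells set 100%, medium-only wells 0%.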

The nature of assay [8]: Quantitative High-Throughput drug screen in 47 multiple myeloma cell lines against the NCATS MIPE library collection: ARD_JJKsccE7 cell viability assay (AID 1918929; further: potency means the concentration at half of the fitted maximal effect). In short, it runs like this:
as §1

The nature of assay [9]: Quantitative High-Throughput drug screen in 47 multiple myeloma cell lines against the NCATS MIPE library collection: Karpas620_DSMZ cell viability assay (AID 1918959). Further: nearly all actives have a fitted effect of over 30% in size. Further: potency means the concentration at half of the fitted maximal effect. In a few lines:
as §2

The nature of assay [10]: Quantitative High-Throughput drug screen in 47 multiple myeloma cell lines against the NCATS MIPE library collection: KMM1_JCRB cell viability assay (AID 1918960). Further: nearly all actives have a fitted effect of over 30% in size. Further: potency means the concentration at half of the fitted maximal effect. In a few lines: as §3
The target of assay [11] is Luciferin 4-monooxygenase (Photinus pyralis) (UniProt P08659). Kind of assay: Primary firefly luciferase (FLuc) qHTS assay for identification of artifact compounds. (AID 1845220). Further: series mostly up to about 54 µM; nearly all actives have a fitted effect of over 60% in size. In short, it runs like this: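 Compounds sat 15 min at room temperature with 10 uM luciferin and 10 uM ATP (pH 7.6 Tris acetate). Firefly luciferase (10 nM final) was then added, and luminescence was read 5 min later. Data normalized to no-enzyme and DMSO controls were Hill-fitted.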

The nature of assay [12]: Primary fluorescence-based thiol-reactive (MSTI) qHTS assay for identification of artifact compounds. (AID 1845221).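 Further: series mostly up to about 54 µM; thiol-reactive compounds lower the probe fluorescence signal; nearly all actives have a fitted effect of over 65% in size.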 In a few lines:
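A multi-concentration qHTS design tested compounds against 4 uM MSTI, pH 7.4 phosphate-buffered saline. Plates were protected from light for 1 h at room temperature before imaging fluorescence.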

Assay [13] relates to Nanoluciferase (engineered Oplophorus gracilirostris luciferase). The assay is described as follows: Primary Nanoluciferase (NLuc) qHTS assay for identification of artifact compounds. (AID 1845222). Further: series mostly up to about 54 µM. In short, it runs like this:
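Luminescence from secreted NLuc (filtered, 1:55-diluted S16 cell medium) read 5 min after Nano-Glo substrate; compounds preincubated 15 min, RT. Hill fits of inhibition normalized to DMSO and no-enzyme.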

Values without a mark were called inactive. Inconclusive results are not listed. The source made the active and inactive calls. The call rests on the fitted dose curve; in most records, active means well fitted curve in the direction sought with a large enough effect; inconclusive means small, poorly fitted or top-dose-only effect, or another doubt; inactive means no such curve, though single readings can be large; an effect the other way counts as inactive or inconclusive.

Sequence of Phospholipid hydroperoxide glutathione peroxidase GPX4 (Homo sapiens) (P36969 whole entry, looked up): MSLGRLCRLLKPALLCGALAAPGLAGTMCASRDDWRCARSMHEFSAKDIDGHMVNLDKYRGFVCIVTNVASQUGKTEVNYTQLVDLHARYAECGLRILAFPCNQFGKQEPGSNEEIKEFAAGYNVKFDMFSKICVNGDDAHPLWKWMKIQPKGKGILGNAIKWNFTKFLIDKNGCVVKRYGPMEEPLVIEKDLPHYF
Sequence of Glutathione peroxidase 1 (Homo sapiens) (P07203 whole entry, looked up): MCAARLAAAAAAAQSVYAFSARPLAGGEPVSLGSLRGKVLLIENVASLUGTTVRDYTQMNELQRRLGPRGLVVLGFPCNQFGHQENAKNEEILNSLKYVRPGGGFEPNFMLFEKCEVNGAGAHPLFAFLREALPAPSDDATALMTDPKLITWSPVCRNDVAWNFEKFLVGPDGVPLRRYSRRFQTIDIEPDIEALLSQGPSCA

On to `CNC(=O)Nc1ccc(-c2nc(N3CC4CCC(C3)O4)c3cnn(C4CCC5(CC4)OCCO5)c3n2)cc1`, for which the Potency entry in assay [1] is “inactive”. Also, the Potency was 3.32 µM (active) in assay [2] and 0.0166 µM (active) in assay [3].

As for `CN(C)c1ccc2cc(C(=O)N[C@@H](CCCN=C(N)CCl)C(=O)NCc3ccccc3)ccc2c1`, in assay [4], the Potency entry is “inactive”. In addition, the Potency in assay [5] was 11.8 µM (active); in [6], 18.7 µM (active); in assay [2] it was 1.32 µM (active); in [3], 1.66 µM (active); in assay [7] it was 18.7 µM (active); in assay [8], 4.18 µM (active). In addition, the Potency is 5.9 µM (active) in assay [9] and 1.32 µM (active) in assay [10].

As to `COc1cccc2c1C(=O)c1c(O)c3c(c(O)c1C2=O)C[C@@](O)(C(=O)CO)C[C@@H]3O[C@H]1C[C@H](N)[C@H](OC2CCCCO2)[C@H](C)O1` (stereo not given in full), the Potency entry in [4], in assay [3], in [8], in assay [9] and in assay [10] was “inactive” throughout. Also, the Potency in assay [5] is 3.72 µM (active); in assay [6], 0.833 µM (active); in assay [2], 2.35 µM (active).

For `C=CCNc1c(O)cc2c(O)c1C[C@@H](C)C[C@H](OC)[C@@H](O)[C@@H](C)C=C(C)[C@H](OC(N)=O)[C@@H](OC)C=CC=C(C)C(=O)N2`, the Potency in assay [5] is 0.372 µM (active); in [6], 0.469 µM (active); in [2], 1.05 µM (active); in assay [3] it was 0.148 µM (active); in assay [7], 0.148 µM (active); in [8], 0.0743 µM (active). Further, the Potency is 1.18 µM (active) in assay [9] and 0.372 µM (active) in assay [10].

`CC[C@]12C=CCN3CC[C@@]4(c5cc([C@@]6(C(=O)OC)C[C@H]7C[C@@H](C(C)(F)F)CN(Cc8c6[nH]c6ccccc86)C7)c(OC)cc5N(C)[C@H]4[C@@](O)(C(=O)OC)[C@H]1OC(C)=O)[C@@H]32`: the Potency in [5] was 0.0017 µM (active); in [6] it was 0.0093 µM (active); in [2] it was 0.118 µM (active); in assay [3], 0.0059 µM (active); in assay [7], 0.0047 µM (active); in assay [8], 0.0042 µM (active). In addition, the Potency in [10] was 0.0083 µM (active).

For the molecule `CC(C)N(CC[C@H](c1ccccc1)c1cc(CO)ccc1O)C(C)C`, the Potency result in assay [5], in assay [6], in assay [2], in [3], in [7] and in [9] was “inactive” in each case.

Take `COc1cccc2c1C(=O)c1c(O)c3c(c(O)c1C2=O)C[C@@](O)(C(=O)CO)C[C@H]3O[C@H]1C[C@H](N)[C@H](O)[C@H](C)O1`: the Potency in assay [5] was 0.264 µM (active); in assay [6], 0.148 µM (active); in [2], 0.209 µM (active); in [3], 1.05 µM (active); in assay [7], 0.332 µM (active); in assay [8], 2.96 µM (active). Moreover, the Potency in [9] was 1.05 µM (active); in assay [10], 1.87 µM (active).

Consider `CC(=O)O[C@@]12CO[C@H]1C[C@H](O)[C@@]1(C)C(=O)[C@H](O)C3=C(C)[C@@H](OC(=O)C(O)[C@@H](NC(=O)OC(C)(C)C)c4ccccc4)C[C@@](O)([C@@H](OC(=O)c4ccccc4)[C@@H]21)C3(C)C` (stereo not given in full), for which the Potency result in assay [5], in assay [6], in assay [2], in [3], in [7] and in assay [8] was “inactive” throughout. Further, the Potency entry in assay [10] is “inactive”.

`C#C[C@]1(O)CC[C@@H]2[C@@H]3CCc4cc(O)ccc4[C@H]3CC[C@@]21C`: the Potency in assay [5] was 16.6 µM (active); in assay [6], 7.43 µM (active); in assay [2], 6.62 µM (active); in assay [3] it was 16.6 µM (active); in assay [7] it was 23.5 µM (active); in [8], 18.7 µM (active).

Take `CC(=O)N1CCN(c2ccc(OCc3nn(C)c(C)c3-c3cccc4c(CCCOc5cccc6ccccc56)c(C(=O)O)n(Cc5cccnc5)c34)cc2)CC1`: the Potency was 10.5 µM (active) in assay [5]; 0.332 µM (active) in [6]; 0.105 µM (active) in [2]; 0.0526 µM (active) in assay [3]; 10.5 µM (active) in [7]; 0.118 µM (active) in assay [8]. Further, the Potency in [9] is 1.87 µM (active); in [10], 1.18 µM (active).

For `C[C@@H](Oc1ccc2[nH]nc(C=Cc3cnn(CCO)c3)c2c1)c1c(Cl)cncc1Cl`, the Potency was 26.4 µM (active) in assay [5], 0.469 µM (active) in assay [6], 4.18 µM (active) in assay [2] and 5.26 µM (active) in [7]. For the same molecule, the Potency result in assay [3], in assay [8] and in assay [10] was “inactive” each time.

With `C[C@H](CCC(=O)O)[C@H]1CC[C@H]2[C@@H]3[C@H](O)C[C@@H]4C[C@H](O)CC[C@]4(C)[C@@H]3CC[C@]12C`, the Potency entry in [5], in [6], in [2], in assay [3], in assay [7] and in assay [8] was “inactive” throughout. Further, the Potency entry in assay [9] and in assay [10] was “inactive” in each case.

For the molecule `CC(C)c1cc(C(C)C)c(CC(=O)NS(=O)(=O)Oc2c(C(C)C)cccc2C(C)C)c(C(C)C)c1`, the Potency entry in [11], in assay [12] and in assay [9] was “inactive” throughout. In addition, the outcome in assay [13] was inactive. The Potency in assay [3] is 4.69 µM (active).

On to `COc1cc(OC)cc(-c2ccc3ncc4ccc(=O)n(-c5ccc(N6CCNCC6)c(C(F)(F)F)c5)c4c3c2)c1`, for which the Potency in assay [5] was 4.69 µM (active); in assay [6] it was 1.48 µM (active); in [2], 5.9 µM (active); in assay [3], 1.18 µM (active); in assay [7] it was 3.32 µM (active); in assay [8] it was 2.64 µM (active). Further, the Potency was 4.69 µM (active) in [9] and 2.96 µM (active) in assay [10].

`CC(N[C@H]1CCCC[C@H]1NC(=O)c1ccc(Cl)cc1)c1cccc2ccccc12` (stereo not given in full): the Potency result in assay [4] was “inactive”. For the same molecule, the figures for the Potency in assay [2] and in [9] were 20.9 µM (active) and 0.132 µM (active), respectively.

`Nc1nc(=O)n([C@H]2C[C@H](O)[C@@H](CO)O2)cc1F`: the Potency result in assay [4], in assay [5], in assay [2], in [8] and in assay [9] was “inactive” each time. Besides, the Potency is 0.526 µM (active) in assay [7] and 0.0074 µM (active) in assay [10].

As for `O=C1NC(=O)C(=Cc2ccc3nccc(-c4ccncc4)c3c2)S1`, the Potency in [5] is 0.332 µM (active); in [6], 0.0332 µM (active); in assay [2], 0.662 µM (active); in [3], 0.372 µM (active); in assay [7], 0.0833 µM (active); in assay [8], 0.118 µM (active). For the same molecule, the Potency is 0.296 µM (active) in assay [9] and 0.132 µM (active) in assay [10].

Regarding `CN1C(C(=O)Nc2ccccn2)=C(O)c2sc(Cl)cc2S1(=O)=O`, the Potency result in assay [4], in assay [8], in assay [9] and in assay [10] was “inactive” throughout. In addition, the Potency in assay [6] is 2.96 µM (active); in [7], 2.64 µM (active).

For the molecule `Nc1nc(=O)n([C@H]2CSC(CO)O2)cc1F` (stereo not given in full), the Potency result in [5], in assay [6], in assay [2], in assay [3], in [7] and in assay [8] was “inactive” in each case. The Potency entry in [9] and in assay [10] was “inactive” in each case.
